Source: PubChem BioAssay (NCATS)
Records with an inconclusive call do not appear. The source made the active and inactive calls. The call rests on the fitted dose curve; in most records, active means well fitted curve in the direction sought with a large enough effect; inconclusive means small, poorly fitted or top-dose-only effect, or another doubt; inactive means no such curve, though single readings can be large; an effect the other way counts as inactive or inconclusive.

Tests used:
[1] = Cell Viability - LYMP2-005 (AID 967); further: series mostly up to about 92 µM
How it was run: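 CellTiter-Glo luminescence (cellular ATP) read-out; LYMP2-005 lymphoblastoid cells, 2500/well, 5 h pre-incubation, then 24 h compound exposure at 37 C in complete medium. Tetraoctylammonium bromide positive control; AC50 by standard Hill fit.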

[2] = Cell Viability - LYMP2-009 (AID 968); further: series mostly up to about 92 µM; nearly all actives have a fitted effect of over 55% in size
[3] = Cell Viability - LYMP2-011 (AID 969); further: nearly all actives have a fitted effect of over 60% in size
How it was run: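 2500 cells/well, 5 hr 37 C; compound added, 24 hr 37 C; CellTiter-Glo 30 min RT; luminescence. qHTS concentration-response, Hill-equation AC50. Tetraoctylammonium bromide positive control.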

[4] = Cell Viability - LYMP2-013 (AID 970); further: series mostly up to about 92 µM; nearly all actives have a fitted effect of over 55% in size
How it was run: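 qHTS; 2500 lymphoblastoid cells/well; 5 hr 37 C settle; cpd 24 hr 37 C; CellTiter-Glo, 30 min RT; luminescence. AC50 = Hill fit.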

[5] = Cell Viability - LYMP2-015 (AID 971); further: nearly all actives have a fitted effect of over 55% in size
How it was run: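 Luminescent ATP read-out (CellTiter-Glo) served as the viability measure after lymphoblastoid cells were exposed to compounds for 24 hours at 37 C. Concentration-response data were fitted with the Hill equation to give AC50.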

[6] = Cell Viability - LYMP2-017 (AID 972); further: series mostly up to about 92 µM; nearly all actives have a fitted effect of over 55% in size
How it was run: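 2500 cells/well, 5 h 37 C; cpd 24 h 37 C in complete medium; CellTiter-Glo, 30 min RT; luminescence (ATP). AC50 via Hill fit, qHTS.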

[7] = Cell Viability - LYMP2-019 (AID 973); further: nearly all actives have a fitted effect of over 55% in size
How it was run: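 Luminescent ATP read-out (CellTiter-Glo, 30 min room temperature) served as the viability measure after 24 hr treatment of lymphoblastoid cells at 37 C. Concentration-response data were fitted to the Hill equation for AC50.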

[8] = Cell Viability - LYMP2-021 (AID 974)
How it was run: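 Plate 2500 lymphoblastoid cells per well and incubate 5 hr at 37 C. Add compounds over a concentration range and incubate 24 hr at 37 C. Add CellTiter-Glo, wait 30 min at room temperature, read luminescence.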

[9] = Cell Viability - LYMP2-023 (AID 975)
How it was run: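 2500 cells/well, 5 hr 37 C; cpd 24 hr 37 C; CellTiter-Glo, 30 min RT; luminescence. qHTS conc-response, Hill fit -> AC50. Pos ctrl tetraoctylammonium bromide.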

[10] = Cell Viability - LYMP2-025 (AID 976); further: series mostly up to about 92 µM
How it was run: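 Seed 2500 LYMP2-025 cells/well; 5 hr at 37 C; add compound; 24 hr at 37 C; add CellTiter-Glo; 30 min RT; read luminescence. AC50 from Hill-modelled concentration-response.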

[11] = Cell Viability - LYMP2-002 (AID 977); further: series mostly up to about 92 µM
How it was run: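 Human lymphoblastoid LYMP2-002 cells, 2500 per well, exposed to compounds for 24 h at 37 C in complete medium; viability read as intracellular ATP by CellTiter-Glo luminescence, AC50 from Hill fits.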

[12] = Cell Viability - LYMP2-006 (AID 978); further: series mostly up to about 92 µM; nearly all actives have a fitted effect of over 60% in size
How it was run: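 Human lymphoblastoid cells, 2500 per well, were preincubated 5 hr at 37 C, then exposed to compounds for 24 hr at 37 C in complete medium. Viability was read as intracellular ATP by CellTiter-Glo luminescence; AC50 from Hill-equation fits of qHTS concentration-response data.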

[13] = Cell Viability - LYMP2-007 (AID 979);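 further: cells exposed to compound for 24 h before reading; nearly all actives have a fitted effect of over 60% in size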
How it was run: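 Luminescent ATP signal (CellTiter-Glo) serves as the viability read-out after 24 hr compound treatment of lymphoblastoid cells in complete medium at 37 C. Concentration-response data were fitted to the Hill equation to give AC50 values.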

[14] = Cell Viability - LYMP2-008 (AID 980); further: nearly all actives have a fitted effect of over 60% in size
How it was run: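 qHTS, human lymphoblastoid line, 2500 cells/well; 5 hr preincubation, 24 hr compound, 37 C. CellTiter-Glo ATP luminescence. AC50 via Hill equation. Tetraoctylammonium bromide positive control.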

[15] = Cell Viability - LYMP2-010 (AID 981); further: nearly all actives have a fitted effect of over 55% in size
How it was run: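 Luminescent ATP signal (CellTiter-Glo) served as the viability read-out. Cells of the human lymphoblastoid line were treated with compound over a concentration range for 24 hours at 37 C, and AC50 values came from Hill-equation modeling.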

[16] = Cell Viability - LYMP2-012 (AID 982)
[17] = Cell Viability - LYMP2-016 (AID 984); further: nearly all actives have a fitted effect of over 55% in size
How it was run: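 Human lymphoblastoid cells (LYMP2-016), 2500/well in complete medium, preincubated 5 hr at 37 C, then compound-treated 24 hr at 37 C. Intracellular ATP read by CellTiter-Glo luminescence after 30 min at room temperature; AC50 from Hill-equation concentration-response fits.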

[18] = Cell Viability - LYMP2-018 (AID 985);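 further: compound exposure lasted 24 hr at 37 °C; nearly all actives have a fitted effect of over 50% in size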
How it was run: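 Luminescent ATP signal (CellTiter-Glo, read after 30 min at room temperature) reports viable cells after 24 hr compound treatment at 37 C. Concentration-response data were fitted to the standard Hill equation for AC50.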

[19] = Cell Viability - LYMP2-020 (AID 986)
How it was run: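 Luminescent ATP signal (CellTiter-Glo, 30 min at room temperature) is the read-out after 24 h compound treatment of lymphoblastoid cells at 37 C. AC50 values come from Hill-equation fits across concentrations.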

[20] = Cell Viability - LYMP2-022 (AID 987); further: nearly all actives have a fitted effect of over 55% in size
How it was run: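 qHTS: human lymphoblastoid cells 2500/well; 5 hr 37 C; cpd added; 24 hr 37 C; CellTiter-Glo, 30 min RT; luminescence. AC50 via Hill fit; tetraoctylammonium bromide positive ctrl.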

Measured: Potency

C=CC(=C)CCC=C(C)C
inactive: all assays above
